# Target: T1, Methionyl-tRNA synthetase, putative (Leishmania donovani (strain BPK282A1)) (UniProt E9BF75)
# T1 sequence (whole entry): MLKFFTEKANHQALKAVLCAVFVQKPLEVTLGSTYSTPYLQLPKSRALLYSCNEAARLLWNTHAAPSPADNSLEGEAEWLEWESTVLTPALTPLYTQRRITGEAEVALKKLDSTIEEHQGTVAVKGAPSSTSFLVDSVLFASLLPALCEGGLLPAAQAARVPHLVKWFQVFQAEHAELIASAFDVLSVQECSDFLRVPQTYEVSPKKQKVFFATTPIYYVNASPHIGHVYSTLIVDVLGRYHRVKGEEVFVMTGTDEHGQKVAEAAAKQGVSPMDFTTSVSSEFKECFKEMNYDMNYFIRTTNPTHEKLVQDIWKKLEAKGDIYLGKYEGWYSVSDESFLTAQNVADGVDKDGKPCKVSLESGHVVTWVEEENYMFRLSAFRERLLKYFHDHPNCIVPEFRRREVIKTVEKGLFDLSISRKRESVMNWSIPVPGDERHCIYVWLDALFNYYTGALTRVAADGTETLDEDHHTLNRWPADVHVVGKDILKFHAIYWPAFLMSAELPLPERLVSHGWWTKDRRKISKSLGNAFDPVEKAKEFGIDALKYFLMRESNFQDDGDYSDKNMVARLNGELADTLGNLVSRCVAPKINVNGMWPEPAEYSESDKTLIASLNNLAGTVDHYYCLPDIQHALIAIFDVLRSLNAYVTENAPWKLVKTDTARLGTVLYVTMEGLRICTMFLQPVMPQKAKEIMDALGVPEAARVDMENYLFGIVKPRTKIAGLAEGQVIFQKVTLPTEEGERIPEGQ
# Assay: Leishmania donovani Methionine tRNA synthetase (LdMetRS):v7. Dose response assay
# Format: functional
# Set-up: conc 80 nM, time 150 minutes
structure (smiles),measurement,setting,value
Nc1nc(-c2ccccc2)cn1NC(=O)Nc1ccccc1F,PXC50,MAX_EFFECT 18.14814815,< 4
Cc1nc(NCCO)c2c3c(sc2n1)CCC3,PXC50,MAX_EFFECT 6.632653061,< 4
same,PXC50,MAX_EFFECT 7.828282828,< 4
Cc1nc(N2CCCC(N)CC2)c2ccsc2n1 (stereo not drawn),PXC50,MAX_EFFECT 0.0,< 4
same,PXC50,MAX_EFFECT 3.10880829,< 4
CC(C)(C)c1nc(NCCO)c2c3c(sc2n1)CCCC3,PXC50,MAX_EFFECT 6.632653061,< 4
same,PXC50,MAX_EFFECT 7.323232323,< 4
NS(=O)(=O)c1cccnc1Nc1cc(O)ccn1,PXC50,MAX_EFFECT 7.407407407,< 4
CS(=O)(=O)N1CCN(c2ccc3ccc(C(=O)NCC(=O)N4CCOCC4)cn23)CC1,PXC50,"BOTTOM 0.290613171, HILLSLOPE 1.637678219, MAX_EFFECT 51.19617225, TOP 53.26483222",4.83
same,PXC50,"BOTTOM 5.655540606, HILLSLOPE 2.540340494, MAX_EFFECT 56.3071298, TOP 55.42961413",4.8
COc1ccc2c(c1)COB2O,PXC50,MAX_EFFECT 5.094339623,< 4
same,PXC50,MAX_EFFECT 9.589041096,< 4
Cc1nc(N2CCC(NS(C)(=O)=O)CC2)c2c(-c3cccs3)csc2n1,PXC50,MAX_EFFECT 36.61616162,< 4
same,PXC50,MAX_EFFECT 37.24489796,< 4
CS(=O)(=O)N1CCN(c2ccc3ccc(C(=O)NC4CCCC4)cn23)CC1,PXC50,"BOTTOM 3.919126037, HILLSLOPE 1.949141012, MAX_EFFECT 63.17460317, TOP 66.86118232",4.76
same,PXC50,"BOTTOM 4.67001684, HILLSLOPE 2.010919918, MAX_EFFECT 67.58893281, TOP 64.90205504",5
CC(C)C[C@H](N)COc1ccc(OCc2ccccc2)c(F)c1,PXC50,MAX_EFFECT 25.05175983,< 4
same,PXC50,MAX_EFFECT 28.78464819,< 4
Cc1nc(N2CCN(CCO)CC2)c2c(-c3cccs3)csc2n1,PXC50,MAX_EFFECT 9.693877551,< 4
same,PXC50,MAX_EFFECT 12.37373737,< 4
FC1(F)CCN(c2ccccc2)CC12CCN(c1ncccn1)C2 (stereo not drawn),PXC50,MAX_EFFECT 8.920187793,< 4
same,PXC50,MAX_EFFECT 12.40740741,< 4
CC(C)C[C@@H](COc1cccc(F)c1Oc1ccc(Cl)cc1)NS(C)(=O)=O,PXC50,MAX_EFFECT 6.609808102,< 4
same,PXC50,MAX_EFFECT 8.902691511,< 4
COc1ccccc1NC(=O)Nc1cccc(N)c1,PXC50,MAX_EFFECT 17.00934579,< 4
CCOC(=O)c1sc2nc(CN3CCCCC3)nc(NC3CC3)c2c1C,PXC50,MAX_EFFECT 16.58291457,< 4
same,PXC50,MAX_EFFECT 18.42751843,< 4
COC(=O)c1ccc(OC)c(NC(=O)N2CCOc3ccccc32)c1,PXC50,MAX_EFFECT 3.018867925,< 4
CCOC(=O)CCN(C)c1nc(C)nc2sc(-c3ccccc3)cc12,PXC50,MAX_EFFECT 45.45454545,< 4
same,PXC50,MAX_EFFECT 46.44808743,< 4
Cc1nc(N(C)CC(=O)NC2CC2)c2c3c(sc2n1)CCC3,PXC50,MAX_EFFECT 3.703703704,< 4
same,PXC50,MAX_EFFECT 5.866666667,< 4
CCn1cc(-c2cc(C(F)(F)F)nc(NC3CCCC3)n2)c(C)n1,PXC50,MAX_EFFECT 6.788511749,< 4
same,PXC50,MAX_EFFECT 7.571801567,< 4
CN(C)CCNC(=O)c1ccc2ccc(N3CCN(S(C)(=O)=O)CC3)n2c1,PXC50,"BOTTOM 0.033, HILLSLOPE 2.605738827, MAX_EFFECT 55.98086124, TOP 56.52145989",4.84
same,PXC50,"BOTTOM -2.072944034, HILLSLOPE 2.61914663, MAX_EFFECT 60.32906764, TOP 62.06864911",4.75
Cc1nc(N[C@H](C(=O)O)C(C)C)c2c3c(sc2n1)CCCC3,PXC50,MAX_EFFECT 7.978723404,< 4
same,PXC50,MAX_EFFECT 8.29015544,< 4
Cc1nc(N2CCC(C)CC2)c2ccsc2n1,PXC50,MAX_EFFECT 9.848484848,< 4
same,PXC50,MAX_EFFECT 11.2244898,< 4
COCCNc1nc(-c2ccccn2)nc2sc3c(c12)CCCC3,PXC50,"BOTTOM 1.822787583, HILLSLOPE 1.291311311, MAX_EFFECT 71.49122807, TOP 102.6012048",4.27
same,PXC50,"BOTTOM -5.083400143, HILLSLOPE 1.043102409, MAX_EFFECT 66.66666667, TOP 106.555572",4.25
CS(=O)(=O)N1CCN(c2ccc3ccc(C(=O)NCC4(CO)CCCC4)cn23)CC1,PXC50,MAX_EFFECT 45.93301435,< 4
same,PXC50,MAX_EFFECT 48.99451554,< 4
C[C@@H](CO)Nc1ccnc(Nc2cccc(F)c2)n1,PXC50,MAX_EFFECT 30.05780347,< 4
CNC(=O)CN(C)c1nc(C)nc2sc3c(c12)CCC3,PXC50,MAX_EFFECT 5.291005291,< 4
same,PXC50,MAX_EFFECT 6.4,< 4
CCOCCCNc1nc(-c2ccc(C)cc2)cc(C(F)(F)F)n1,PXC50,MAX_EFFECT 5.102040816,< 4
same,PXC50,MAX_EFFECT 5.808080808,< 4
O=C(NCC1(O)CCC(F)(F)CC1)c1cc(=O)c2cc(F)cc(O)c2o1,PXC50,MAX_EFFECT 4.030710173,< 4
same,PXC50,MAX_EFFECT 10.04784689,< 4
COc1cccc(NC(=O)N2CCCc3ccccc32)c1,PXC50,MAX_EFFECT 45.28301887,< 4
CC(C)NC(=O)c1ccc2ccc(N3CCN(S(C)(=O)=O)CC3)n2c1,PXC50,"BOTTOM 1.200641937, HILLSLOPE 2.342552546, MAX_EFFECT 57.54716981, TOP 55.68048652",4.88
same,PXC50,"BOTTOM 2.289724742, HILLSLOPE 1.802731874, MAX_EFFECT 51.59817352, TOP 52.80479707",4.95
CCc1nc(N2CCCC2C(=O)O)c2c3c(sc2n1)CCC3 (stereo not drawn),PXC50,MAX_EFFECT 9.836065574,< 4
same,PXC50,MAX_EFFECT 11.76470588,< 4
NS(=O)(=O)c1cccnc1Nc1cccc(F)c1,PXC50,MAX_EFFECT 1.518026565,< 4
Cc1cc(CNc2cc(Cl)cc(Cl)c2)no1,PXC50,MAX_EFFECT 7.456978967,< 2.7

# Reference: ChEMBL document CHEMBL3988442, “University of Dundee, Small-Polar-MMV Screening Library” (2021)
